# Results taken from the supplement of paper PMC12282887.
# ± gives the standard deviation of the averaged measurements.
# Columns and labels:
# Assay in all cases: promoter activity interaction Z-score (Lux/OD deviation from empty-vector control); higher = stronger promoter induction by the compound
# [1] = tested on: E. coli BW25113 acrABp lux reporter
# Summary of the method: (§1)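 Low-copy luxCDABE promoter reporters were carried by E. coli BW25113, either wild type or lacking one of three genes, grown in 40 µl LB Lennox in 384-well plates at 37°C. Each compound was run at four 1:2 dilutions in biological duplicates, with OD600 and luminescence read every 30 min for 12 h. Integration used 0–8 h for wild type and 1–9 h for deletion strains, and wells under 10% of the median growth value were removed. Luminescence normalised to growth was fitted against a control, and the Z-transformed residual is the score.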
# [2] = tested on: E. coli BW25113 micFp lux reporter
# Summary of the method: as §1
# [3] = tested on: E. coli BW25113 ompFp lux reporter
# Summary of the method: as §1
# [4] = tested on: E. coli BW25113 robp lux reporter
# Summary of the method: as §1
# [5] = tested on: E. coli BW25113 soxSp lux reporter
# Summary of the method: as §1
# [6] = tested on: E. coli BW25113 tolCp lux reporter
# Summary of the method: as §1
# [7] = 1.3 µg/ml, genetic background: wild type
# [8] = 1.3 µg/ml, genetic background: ΔmarA
# [9] = 1.3 µg/ml, genetic background: Δrob
# [10] = 1.3 µg/ml, genetic background: ΔsoxS
# [11] = 2.5 µg/ml, genetic background: wild type
# [12] = 2.5 µg/ml, genetic background: ΔmarA
# [13] = 2.5 µg/ml, genetic background: Δrob
# [14] = 2.5 µg/ml, genetic background: ΔsoxS
# [15] = 5 µg/ml, genetic background: wild type
# [16] = 5 µg/ml, genetic background: ΔmarA
# [17] = 5 µg/ml, genetic background: Δrob
# [18] = 5 µg/ml, genetic background: ΔsoxS
# [19] = 10 µg/ml, genetic background: wild type
# [20] = 10 µg/ml, genetic background: ΔmarA
# [21] = 10 µg/ml, genetic background: Δrob
# [22] = 10 µg/ml, genetic background: ΔsoxS
smiles,measurement,setting,value
C/C=C/C/C=C/CCC(=O)[C@H]1O[C@H]1C(N)=O [Cerulenin],promoter activity interaction Z-score,[1]; [7],-0.125 ± 0.083
same,promoter activity interaction Z-score,[1]; [8],0.156 ± 2.5
same,promoter activity interaction Z-score,[1]; [9],-0.449 ± 0.14
same,promoter activity interaction Z-score,[1]; [10],-0.289 ± 0.15
same,promoter activity interaction Z-score,[1]; [11],-0.467 ± 0.3
same,promoter activity interaction Z-score,[1]; [12],-0.0359 ± 0.66
same,promoter activity interaction Z-score,[1]; [13],-0.976 ± 0.19
same,promoter activity interaction Z-score,[1]; [14],-0.932 ± 0.045
same,promoter activity interaction Z-score,[1]; [15],-0.444 ± 0.41
same,promoter activity interaction Z-score,[1]; [16],-0.831 ± 1.3
same,promoter activity interaction Z-score,[1]; [17],-0.767 ± 0.071
same,promoter activity interaction Z-score,[1]; [18],-1.14 ± 0.31
same,promoter activity interaction Z-score,[1]; [19],-0.873 ± 0.42
same,promoter activity interaction Z-score,[1]; [20],-0.628 ± 0.16
same,promoter activity interaction Z-score,[1]; [21],-1.08 ± 0.23
same,promoter activity interaction Z-score,[1]; [22],-1.52 ± 0.22
same,promoter activity interaction Z-score,[2]; [7],-0.474 ± 0.33
same,promoter activity interaction Z-score,[2]; [8],-0.0522 ± 0.1
same,promoter activity interaction Z-score,[2]; [9],-0.112 ± 0.0041
same,promoter activity interaction Z-score,[2]; [10],-0.269 ± 0.047
same,promoter activity interaction Z-score,[2]; [11],-0.545 ± 0.087
same,promoter activity interaction Z-score,[2]; [12],0.0153 ± 0.15
same,promoter activity interaction Z-score,[2]; [13],-0.217 ± 0.13
same,promoter activity interaction Z-score,[2]; [14],-0.157 ± 0.23
same,promoter activity interaction Z-score,[2]; [15],-0.73 ± 0.2
same,promoter activity interaction Z-score,[2]; [16],-0.0985 ± 0.11
same,promoter activity interaction Z-score,[2]; [17],-0.316 ± 0.094
same,promoter activity interaction Z-score,[2]; [18],-0.417 ± 0.0084
same,promoter activity interaction Z-score,[2]; [19],-0.803 ± 0.19
same,promoter activity interaction Z-score,[2]; [20],-0.112 ± 0.028
same,promoter activity interaction Z-score,[2]; [21],-0.428 ± 0.056
same,promoter activity interaction Z-score,[2]; [22],-0.177 ± 0.14
same,promoter activity interaction Z-score,[3]; [7],0.448 ± 0.98
same,promoter activity interaction Z-score,[3]; [8],-0.174 ± 0.032
same,promoter activity interaction Z-score,[3]; [9],0.809 ± 0.68
same,promoter activity interaction Z-score,[3]; [10],0.456 ± 0.65
same,promoter activity interaction Z-score,[3]; [11],0.281 ± 0.58
same,promoter activity interaction Z-score,[3]; [12],0.575 ± 1.4
same,promoter activity interaction Z-score,[3]; [13],0.286 ± 1.6
same,promoter activity interaction Z-score,[3]; [14],0.108 ± 0.82
same,promoter activity interaction Z-score,[3]; [15],0.0997 ± 0.61
same,promoter activity interaction Z-score,[3]; [16],-0.516 ± 0.26
same,promoter activity interaction Z-score,[3]; [17],-0.143 ± 0.79
same,promoter activity interaction Z-score,[3]; [18],-0.26 ± 1
same,promoter activity interaction Z-score,[3]; [19],-0.484 ± 0.16
same,promoter activity interaction Z-score,[3]; [20],-0.179 ± 1.2
same,promoter activity interaction Z-score,[3]; [21],-0.74 ± 0.62
same,promoter activity interaction Z-score,[3]; [22],-0.034 ± 1
same,promoter activity interaction Z-score,[4]; [7],-0.713 ± 0.68
same,promoter activity interaction Z-score,[4]; [8],-0.524 ± 0.17
same,promoter activity interaction Z-score,[4]; [9],-0.0923 ± 0.31
same,promoter activity interaction Z-score,[4]; [10],-0.398 ± 0.41
same,promoter activity interaction Z-score,[4]; [11],-0.365 ± 0.25
same,promoter activity interaction Z-score,[4]; [12],1.47 ± 0.041
same,promoter activity interaction Z-score,[4]; [13],-0.839 ± 0.52
same,promoter activity interaction Z-score,[4]; [14],-0.254 ± 0.55
same,promoter activity interaction Z-score,[4]; [15],-0.743 ± 0.19
same,promoter activity interaction Z-score,[4]; [16],-0.973 ± 0.24
same,promoter activity interaction Z-score,[4]; [17],-0.585 ± 0.0081
same,promoter activity interaction Z-score,[4]; [18],-1.25 ± 0.42
same,promoter activity interaction Z-score,[4]; [19],-0.802 ± 0.13
same,promoter activity interaction Z-score,[4]; [20],-0.285 ± 0.72
same,promoter activity interaction Z-score,[4]; [21],-0.242 ± 0.94
same,promoter activity interaction Z-score,[4]; [22],-1.2 ± 0.47
same,promoter activity interaction Z-score,[5]; [7],0.113 ± 0.13
same,promoter activity interaction Z-score,[5]; [8],0.192 ± 0.091
same,promoter activity interaction Z-score,[5]; [9],0.247 ± 0.027
same,promoter activity interaction Z-score,[5]; [10],0.367 ± 0.43
same,promoter activity interaction Z-score,[5]; [11],0.186 ± 0.013
same,promoter activity interaction Z-score,[5]; [12],0.183 ± 0.076
same,promoter activity interaction Z-score,[5]; [13],0.113 ± 0.03
same,promoter activity interaction Z-score,[5]; [14],0.157 ± 0.38
same,promoter activity interaction Z-score,[5]; [15],0.112 ± 0.028
same,promoter activity interaction Z-score,[5]; [16],0.138 ± 0.17
same,promoter activity interaction Z-score,[5]; [17],0.18 ± 0.047
same,promoter activity interaction Z-score,[5]; [18],0.17 ± 0.56
same,promoter activity interaction Z-score,[5]; [19],-0.107 ± 0.23
same,promoter activity interaction Z-score,[5]; [20],-0.0897 ± 0.034
same,promoter activity interaction Z-score,[5]; [21],-0.133 ± 0.19
same,promoter activity interaction Z-score,[5]; [22],0.572 ± 1.2
same,promoter activity interaction Z-score,[6]; [7],-1.14 ± 0.49
same,promoter activity interaction Z-score,[6]; [8],-0.979 ± 0.76
same,promoter activity interaction Z-score,[6]; [9],-0.746 ± 0.32
same,promoter activity interaction Z-score,[6]; [10],-0.768 ± 0.23
same,promoter activity interaction Z-score,[6]; [11],-0.464 ± 0.17
same,promoter activity interaction Z-score,[6]; [12],-0.204 ± 1.3
same,promoter activity interaction Z-score,[6]; [13],-1.38 ± 0.2
same,promoter activity interaction Z-score,[6]; [14],-0.639 ± 0.61
same,promoter activity interaction Z-score,[6]; [15],-0.559 ± 0.033
same,promoter activity interaction Z-score,[6]; [16],-0.9 ± 0.62
same,promoter activity interaction Z-score,[6]; [17],-1.25 ± 0.71
same,promoter activity interaction Z-score,[6]; [18],-1.5 ± 0.1
same,promoter activity interaction Z-score,[6]; [19],-0.737 ± 0.051
same,promoter activity interaction Z-score,[6]; [20],-1.7 ± 0.36
same,promoter activity interaction Z-score,[6]; [21],-0.996 ± 0.2
same,promoter activity interaction Z-score,[6]; [22],-0.404 ± 0.65
